Experimental data: PubChem BioAssay AID1159580 (chemical genetic matrix, 2015)
Hit rate of the full screen: of about 5,500 compounds, about 2,000 (36%) were called active. Roughly 18% stayed inconclusive and do not appear here. Rule as the data show it: active = normalized growth mostly below about 0.91 (no sharp cut-off); inconclusive = no clear call, values can overlap the other calls; inactive = mostly above about 0.92. The list shows a part of the results.

Assay: chemical genetic growth profiling, strain panel (AID 1159580);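 also: tested at 20 µM; growth read once vehicle control cultures reached saturation at 30 °C; 1 = growth at the plate median or of vehicle wells; lower values mean less growth of the strain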
Conditions: S. cerevisiae deletion strains, growth OD

Measured: normalized growth

COc1cc(C2OC(c3cc(C)ccc3[N+](=O)[O-])=NN2C(C)=O)cc(OC)c1OC (stereo not given)
inactive: locus YAL013W, strain DEP1, hits give low values 0.986 | locus YBR229C, strain ROT2, hits give low values 0.975 | locus YDL101C, strain DUN1, hits give low values 1.04 | locus YDL134C, strain PPH21, hits give low values 0.999 | locus YDR150W, strain NUM1, hits give low values 0.993 | locus YEL061C, strain CIN8, hits give low values 0.941 | locus YGR078C, strain PAC10, hits give low values 1 | locus YGR229C, strain SMI1, hits give low values 0.999 | locus YHR030C, strain SLT2, hits give low values 0.948 | locus YHR087W, strain rtc3, hits give low values 0.963 | locus YJL187C, strain SWE1, hits give low values 0.98 | locus YJR043C, strain POL32, hits give low values 1 | locus YJR075W, strain HOC1, hits give low values 0.999 | locus YKL190W, strain CNB1, hits give low values 0.993 | locus YLR039C, strain RIC1, hits give low values 0.969 | locus YLR058C, strain SHM2 (second series), hits give low values 0.978 | locus YLR085C, strain ARP6, hits give low values 0.967 | locus YLR262C, strain YPT6, hits give low values 0.948 | locus YML094W, strain GIM5, hits give low values 0.98 | locus YMR219W, strain ESC1, hits give low values 0.984 | locus YMR263W, strain SAP30, hits give low values 0.999 | locus YNL128W, strain TEP1, hits give low values 0.991 | locus YNL153C, strain GIM3, hits give low values 1.02 | locus YNL298W, strain CLA4 (second series), hits give low values 1.01 | locus YNL322C, strain KRE1, hits give low values 0.993 | locus YNR030W, strain Alg12, hits give low values 0.985 | locus YOL006C, strain TOP1, hits give low values 0.924 | locus YPL055C, strain LGE1, hits give low values 0.972 | locus YPL241C, strain CIN2, hits give low values 1.01 | locus YPR135W, strain CTF4, hits give low values 1.04
